# How the values were obtained:
# Test in all cases: PBM binding z-score (relative to random genomic background probes); higher = stronger binding; sequences stand for … in GC…GCGATTGACAGCGTAGAATGAAGG
# [1] = test system: RARb homodimer (NR concentration 270 nM)
# Outline: (§1)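 Random background probes are the reference for binding z-scores. These scores derive from regression-normalized fluorescence on custom Agilent 4×180K protein-binding microarrays incubated 1 h with ligand-free nuclear receptor dimers. Binding was detected with antibodies against each partner (one per run).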
# [2] = test system: RARg:RXRa (NR concentration 270 nM, RXRa partner concentration 90 nM)
# Outline: as §1
# [3] = test system: RARg homodimer (NR concentration 270 nM)
# Outline: as §1
# [4] = test system: RXRa DBDmut IVT, anti-RXR (DBD mutation: RXRa K156A/R161A, NR concentration 90 nM)
# Outline: as §1
# [5] = test system: RXRa homodimer (NR concentration 180 nM)
# Outline: as §1
# [6] = test system: THRa:RXRa (NR concentration 90 nM, RXRa partner concentration 90 nM)
# Outline: as §1
# [7] = test system: THRa homodimer (NR concentration 90 nM)
# Outline: as §1
# [8] = test system: VDR:RXRa (NR concentration 270 nM, RXRa partner concentration 90 nM)
# Outline: as §1
# [9] = test system: VDR homodimer (NR concentration 270 nM)
# Outline: as §1
Sequence,PBM binding z-score [1],PBM binding z-score [2],PBM binding z-score [3],PBM binding z-score [4],PBM binding z-score [5],PBM binding z-score [6],PBM binding z-score [7],PBM binding z-score [8],PBM binding z-score [9]
GATACTGGGTCAAGGCCAGAGTACGCGTATTGAT,2.91,3.4,3.58,-0.138,2.62,2.09,0.289,1.46,0.679
TCGCCTAGGTCATTGGGCCAGTATAGTACGCATC,2.87,3.95,3.88,2.13,2.69,2.68,0.959,2.23,1.57
GCGCCTGGGGCAAAGCAGGTTACCATAAGGTTGG,0.951,0.319,0.493,-0.424,0.237,2.96,-0.193,-0.092,-0.387
ACTATTAGTTGTCTTAGGGCAACCGATACGACGC,0.406,0.149,0.589,0.518,0.061,1.03,0.603,-0.0128,0.0368
GCTAACGGGTCAAAGGTTATAGCATGAATAGAAT,3.09,6.57,4.55,1.87,8.85,3.65,-0.286,4.9,1.33
AGTCAAAGTTCAGGACGAGGTATCGTAAAGCACG,2.81,4.03,4.67,2.93,2.81,2.54,0.691,2.29,2.06
CATACAGGGTGAGCTAGGCCAGAGTAGGGACGGC,0.342,0.54,0.662,-1.01,0.302,0.989,0.182,-0.189,-0.497
TCATGTAGGTAAACAGGTGAAAGTCCGTAAGTTA,0.722,0.133,0.0838,0.975,0.516,0.578,0.226,0.613,-0.0362
CCTGCTAGGTCATGGTCAGCCAATCTACAGTATG,3.14,3.98,4.45,1.26,3.04,3.07,1.18,1.71,0.0846
ATCTCTAGGTAACCAAGTTTAGTGAATGCCGAAC,0.287,0.383,0.348,0.384,0.298,0.78,0.672,1.55,0.855
GTTAGTTGGTCAGTAAAAGGTCACACACCGGTCG,5.25,5.67,5.37,1.14,6.08,3.68,2.18,4.28,2.3
GCATATAGCTAATACAAGGTGAAAGTCCGATTGT,0.396,0.366,0.451,0.494,0.476,1.43,0.866,0.231,0.162
TCAGACAGGTTAAGGTAACTCAGGTACGCAGTCG,1.33,1.22,1.08,1.43,1.57,3.11,2.5,1.53,0.557
TTACCAAGGTGAAGGTCGTTAATCCCTCTGTAGA,1.62,1.07,0.814,-0.0664,1.54,2.22,0.878,1.16,0.939
CCTTACGGGTCACGAGATTATAGCACGACGAGCG,2.95,5.47,5.3,1.95,5.8,2.82,0.216,3.55,0.718
TCATATAGGTAAAGGTGAAAGTTGAACGATATGA,2.08,2.34,1.51,0.648,3.71,1.79,-0.127,1.58,0.139
ATATGTAGGTTAGCTGGGGTCACTCAGACTAGGC,4.11,4.29,3.51,1.52,5.23,5.18,3.2,5.64,2.95
AGAATGCGGTTACCAAAGATCAGGGAAACGCTTG,-0.737,0.095,0.185,-0.735,0.309,-0.323,-1.27,-0.612,-1.02
CCTTACGGGTCACTCCAGGTTATAGCTTCGGAGT,3.13,4.36,4.47,1.65,4.42,4.92,0.616,3.95,1.61
ATCTCTAGGTAACGAAGTTCAGTGAATGCCGAAC,1.38,0.591,0.883,0.137,0.413,0.946,0.14,2.56,1.27
ATCTCTAGGTAAAGATAGTTCAGCGAATGCAAAT,1.42,0.793,0.971,-0.00603,0.377,0.867,-0.0177,1.08,0.508
TCTTTTAGTTGAAGGGCAACCGACGAGTCCGTTT,1.24,0.599,0.744,1.5,0.842,0.355,-0.174,0.995,1.29
ATGTCTAGGTAACCAAGTTCAGTGAATGCCGAAC,1.34,0.808,0.759,0.268,0.737,1.42,0.382,3.97,2.08
CAAACTAGATCAAAGGTCAAAGTCGAGCCAACCA,4.67,6.29,5.66,2.16,7.75,3.51,0.812,4.93,2.87
TCTTATAGGTAAATGCTAGGTGAAAGTCCGATCT,0.569,0.602,0.586,1.88,0.669,1.52,0.924,0.709,0.694
TCTCTTAGTTGAAGGGCAACCGACGAGTCCGTTT,1.22,0.587,0.371,1.52,0.71,0.283,0.0407,0.951,1.24

Sequence,PBM binding z-score [1],PBM binding z-score [2],PBM binding z-score [3],PBM binding z-score [4],PBM binding z-score [5],PBM binding z-score [6],PBM binding z-score [7],PBM binding z-score [8],PBM binding z-score [9]
ACAACGAGGGCAATGAGTTGATAGCACGGGTGGC,1.02,1.31,1.71,2.02,0.837,0.856,-0.343,5.13,2.98
GGAACGAGGGCAAGTAGATAGCAGAGTTTGATGG,1.26,1.3,1.91,1.7,0.888,0.882,-0.115,0.536,1.29
AGTCAAAGTTCAGGATGAGGTAACGTAAAGCACG,3.38,4.78,4.82,2.73,3.26,4.21,1.73,2.88,2.09
AGAATGAGGTTATACGCAGATCAGGGAAGAAAGT,0.779,1.67,0.985,1.47,2.3,2.22,0.465,1.35,0.945
CCTAGCAGGCCAATCTGGGTCACTCACGGCTTGA,2.23,1.18,1.36,0.336,0.802,3.47,0.637,0.411,0.103
AGAATGAGGTTATACGTAGATCAGGGAGGAAAGT,0.93,1.79,1.27,1.87,2.27,2.24,0.817,1.33,1.09
TCTATTGGTTGATTAGGGCAACCGAAACAGCGGA,0.698,0.341,0.499,0.712,0.317,0.871,0.352,0.547,0.054
CTCGAAAGGTCGGCTGAGGTGAGTATACGGATAA,2.61,3.82,3.8,0.843,3.44,5.13,1.12,2.95,0.549
TAGCCTAAGTCAGATCGGGCCAGTATACGCTATA,-0.342,-0.329,-0.306,-0.669,-0.25,1.43,-0.221,-0.662,-0.691
ATCGAAAGGTCGAAGGTGAGTAGACCCACCCGAA,2.17,4.35,4.04,1,5.53,1.87,-0.399,2.43,-0.0656
CCCGACAGGTGAAAGGTAACTCAGTCTGGTACGC,0.903,1.26,0.581,-0.307,2.02,1.09,0.506,0.836,-0.0778
ACTCGGAGGACAAAGGTCGGAGCTACGCCAGTGA,2.12,3.28,1.75,0.784,2.2,1.98,0.0146,0.947,0.22
CCGAGTAGGTTATCGGGCATTCAGGCAACGGTGA,0.614,0.431,0.479,-0.164,0.45,0.172,-0.196,-0.386,-0.435
GCTTGTAGATCAAGGTTAAGAACGACTAAGCTAA,0.388,0.414,0.334,0.11,0.789,1.25,-0.079,0.288,0.0114
CAAACTAGGTCTCAGAGGTCAAAGTCCGTGCGTA,4.68,5.13,4.6,1.65,6.01,3.63,1.7,5.82,4.57
AGTCGAAGTTCATCTAGGTAACGTAAGATATGCT,2.11,2.84,3.19,3.88,1.91,2.31,-0.00664,3.51,3.81
TCTGCTAAGTCAACGATGGTCAGCTAATCTGCTA,-0.66,-0.413,-0.169,-0.0661,-0.206,-0.52,-1.37,-0.644,-1.4
GCTAGTTGGTCAGTAGAAGGTCACACACCGGTCG,4.34,4.23,3.7,0.334,3.35,2.75,1.59,2.65,1.32
ACTAGTTGGTCAGCTGAGGGCACACACAATTCGG,2.11,0.999,1.42,0.326,0.707,3.55,1.29,1.2,0.929
TGAATGAGGTTATCAGATCAGGGAACGTTGCAAA,0.317,1.62,1.06,0.731,1.99,2.02,0.233,1.04,0.273
CCTACTGAGCCAAAGGTCATTGATTCCAATGCTC,4.56,5.34,4.83,2.32,5.76,3.33,1.26,4.81,3.3
CCAGACAGGTGAGAAGGTACCTCAGCCTCGATTA,0.101,0.161,0.0168,0.0456,0.155,0.0348,0.0556,-0.437,-0.352
ACTAGCAGGCCACGTTTGGGTCACTCAAACAAAG,1.91,2.05,1.58,-0.109,0.813,2.64,1.28,0.312,-0.0731
ATATGTAGGTTAGCTGGGGTCATTTAGACTAGGC,3.75,3.88,2.65,2.15,5.02,5.36,3,5.97,4.51
TTACCAAGGTGAAGGTAGTTGATCCCTCTGTAGA,0.8,0.328,0.323,-0.443,0.761,1.84,0.575,0.0573,-0.396
CCGAGTAGGTTATGGGGAATTCAGGCAACGGTGA,0.783,0.446,0.494,0.287,0.487,0.724,0.701,0.0968,0.246

# Source: the supplement of paper PMC6555819
